Hits are enriched below; roughly 12% of the tested compounds scored in any of these assays.
PI5P4K alpha inh = qHTS for Inhibitors of phosphatidylinositol 5-phosphate 4-kinase (PI5P4K) | max response, % | PI5P4Kalpha enzyme, ADP-Glo luminescence, 60 min; active compounds read low | actives 1.2% (n = 330,000); active means max response of -50% or lower; inconclusive means between -30% and -50%; inactive means -30% or higher; further: value at the top dose of about 77 µM
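Reactions run in 0.038 M HEPES pH 7.4, 0.28 mM EGTA, 0.1% CHAPS and 5% DMSO, with PI5P4Kalpha, substrate, compound and 5 microM ATP final, one hour at room temperature. Readout is ADP-Glo luminescence.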
JMJD2A Tudor = qHTS Assay for Inhibitors of JMJD2A-Tudor Domain | Lysine-specific demethylase 4A (Homo sapiens), O75164 | AlphaScreen JMJD2A-Tudor / H3K4me3 peptide binding | actives 4.4% (n = 390,000) | Potency, µM (series often up to 114 µM), actives largely listed as inhibitors; further: nearly all actives have a fitted effect of over 50% in size
G9a block = qHTS Assay for Inhibitors of Histone Lysine Methyltransferase G9a | actives 8.8% (n = 350,000) | Potency, µM (doses to about 102 µM), hits mostly inhibitors | G9a H3K9 monomethylation, AlphaScreen, 2 h | Histone-lysine N-methyltransferase EHMT2 (Homo sapiens), Q96KQ7; further: nearly all actives have a fitted effect of over 75% in size
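G9a (20 nM) preincubated 15 min RT with compounds, then 500 nM biotinylated H3K9 peptide and 20 uM SAM added; 2 h RT reaction. Monomethyl-H3K9 product detected by AlphaScreen with anti-H3K9me1 antibody, streptavidin donor and anti-rabbit IgG acceptor beads.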
PLK1 PBD block = qHTS for Inhibitors of PLK1-PDB (polo-like kinase 1 - polo-box domain): Primary Screen. actives 2.8% (n = 360,000). Potency, µM, hits mostly inhibitors. Plk1 PBD binding of FITC phosphopeptide, fluorescence polarization. Serine/threonine-protein kinase PLK1 (Homo sapiens), P53350. AID 720504, 2013; further: series mostly up to about 57 µM; nearly all actives have a fitted effect of over 65% in size
BAZ2B block = qHTS Assay for Inhibitors of BAZ2B; Potency, µM (doses to about 114 µM), actives largely listed as inhibitors; AID 504333, 2011; actives 4.4% (n = 360,000); Bromodomain adjacent to zinc finger domain protein 2B (Homo sapiens), Q9UIF8; AlphaScreen BAZ2B-H3K14Ac peptide displacement; further: nearly all actives have a fitted effect of over 60% in size
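Complex of BAZ2B and biotin-H3K14Ac (50 nM apiece) forms over 30 min at RT, then faces library compounds up to 110 uM for another 30 min; AlphaScreen beads added, 20 min dark incubation, luminescence read.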
HP1b chromo inh = HTS for Inhibitors of HP1-beta Chromodomain Interactions with Methylated Histone Tails; Chromobox protein homolog 1 (Homo sapiens), P83916; actives 0.56% (n = 390,000); AlphaScreen HP1-beta / biotin-H3K9me3 peptide binding; Potency, µM (series often up to 114 µM), usual class: inhibitors; further: nearly all actives have a fitted effect of over 70% in size
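HP1-beta protein (50 nM final) preincubated 30 min at room temperature with biotinylated H3(1-18)K9me3 peptide (50 nM) in PBS pH 7.4, 0.01% Tween-20, then compound added for 30 min. AlphaScreen streptavidin donor/nickel chelate acceptor beads (10 ug/mL final), 30 min dark, luminescence read.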
Hits are given with their value; – = inactive; ? = inconclusive; · = no result shown; [ ] = another dose, or the depositor's remark. Unless noted, the call rests on the fitted dose curve; in most records, active means well fitted curve in the direction sought with a large enough effect; inconclusive means small, poorly fitted or top-dose-only effect, or another doubt; inactive means no such curve, though single readings can be large; an effect the other way counts as inactive or inconclusive.

SMILES	PI5P4K alpha inh	JMJD2A Tudor	G9a block	PLK1 PBD block	BAZ2B block	HP1b chromo inh
COc1ccc(/C=N/n2c(-c3ccccc3)n[nH]c2=S)cc1	–	25µM	1.4µM	–	?	–
CCOc1ccccc1CNCc1cccn1-c1nnc(N2CCN(c3ccccc3)CC2)s1	·	?	14µM	·	?	–
Cc1cc(C)n(CC(=O)NC2C(=O)N3C(C(=O)O)=C(CSc4nnc(C)s4)CSC23)n1 (configuration not stated)	–	25µM	40µM	–	71µM	–
CCOc1cc(C(=S)N2CCOCC2)ccc1OC(=O)c1cccc(C)c1	–	?	?	–	–	–
CC1CC(C)(C)CC2(C1)NC(=O)N(CC(=O)NCc1ccccc1F)C2=O (configuration not stated)	–	–	–[0.501 µM]	–	–	–
CC1CCCN(C2=C(Cl)C(=O)N(c3cccc(Cl)c3)C2=O)C1 (configuration not stated)	–	–	–	–	–	–
O=C(c1csc(Nc2cccc3ccccc23)n1)N1CCCC1	–	–	–	–	39.8µM	–
CCCCN1C(=O)c2cccc3cc(O)cc(c23)C1=O	–	–	·	–	·	–
COc1ccc(OC)c(NC(=O)C(CCSC)NS(=O)(=O)c2cccs2)c1 (configuration not stated)	–	–	–	–	–	–
Oc1ccc(/C=N/n2c(-c3ccccc3)n[nH]c2=S)cc1	–	20µM	–[0.501 µM]	–	–	–
CC(=O)C1=C(O)C(=O)N(c2ccccn2)C1c1cccc(F)c1 (configuration not stated)	–	–	45µM	–	?	–
COc1ccc(OC)c(C(=O)CSc2nnc(-c3cccnc3)n2C)c1	–	–	18µM	–	–	–
C=CCNC(=O)c1cc(Cl)cc(Cl)c1	–	45µM	–	30µM	–	–
Cc1ccc(-n2c(C)nc3oc4ccccc4c(=O)c3c2=O)cc1	·	50µM	56µM	–	45µM	–
C/C(=N\NC(=O)c1cccc(N/N=C(\C)c2ccco2)c1)c1ccco1	-86	?	35µM	–	–	–
CC(NC(=O)c1ccc(F)cc1)c1nc2ccccc2[nH]1 (configuration not stated)	·	–	–	·	–	–
O=C1OC(c2ccccc2)Cc2cc(C(=O)N3CCN(c4ccc(F)cc4)CC3)ccc21 (configuration not stated)	–	–	50µM	–	–	–
COc1cccc(C(CNc2ccc(S(=O)(=O)N3CCN(C)CC3)cc2[N+](=O)[O-])N(C)C)c1 (configuration not stated)	–	?	50.1µM	–	?	–
COc1ccc2c(c1)-c1nc(/N=C/c3ccc(O)c(OC)c3)sc1CC2	–	?	?	?	?	?
O=C(O)c1cccc(NC(=O)c2cn(-c3ccccc3)nc2-c2ccc([N+](=O)[O-])cc2)c1	–	–	·	–	?	–
Cc1ccc(CC(=O)Nc2ccc3c(c2)N(C)C(=O)c2ccccc2S3)cc1	·	?	4µM	·	?	?
O=C(/C=C/N1CCOCC1)c1cc2ccccc2o1	?	–	10µM	–	–	–
COc1ccccc1Nc1nc2c(s1)CCC2	–	–	25µM	27µM	–	–
CC1CCc2nn(CC(=O)NCc3ccc(F)cc3)cc2C1 (configuration not stated)	–	–	–	?	–	–
COc1cccc(/C=N/NC(=O)C(=O)N/N=C/c2cccc(OC)c2OC)c1OC	–	–	–	–	–	–
COc1ccccc1COc1ccc2c(C)c(CC(=O)O)c(=O)oc2c1C	–	–	–	–	–	–
CCCCn1c(-c2csc(CCC)c2)n[nH]c1=S	–	?	8.91µM	–	–	–
CCC(CC)=NNc1ccc([N+](=O)[O-])cc1[N+](=O)[O-]	–	–	–	–	?	–
O=C(c1cccc(Cl)c1)N1CCN(C2CCCCCC2)CC1	–	7.94µM	20µM	–	44.7µM	25.1µM
O=C1Nc2ccccc2C1=Nc1ccc(S(=O)(=O)Nc2nccs2)cc1	-79	56µM	?	27µM	–	–
